This note sets out measurements from publication PMC5540273 (PLoS ONE, 2017).

Some test systems named below: KIT; LATS1; LATS2; LCK; LIMK1; LIMK2; LRRK2; LTK.
What all share (conditions): concentration: 1 μM, replicates: in singlicate; n = 1
In a further experiment the test system is T1, LKB1.
T1 construct: gene STK11

The next experiment concerns T2, LOK.
T2 construct: gene STK10
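Note: KINOMEscan kinase panel screen.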

Turning to `O=C(Nc1n[nH]c2nc(-c3nccs3)c(Br)cc12)C1CCCC1` [SB-742609], the “%Inh” value came out at 7% in the experiment with KIT; 9% with LATS1; 0% in the experiment on LATS2; 9% in the experiment on LCK; 19% in the experiment on LIMK1; 0% with LIMK2. Moreover, the “%Inh” value is reported as 0% in the experiment on LKB1, 0% with LOK, 35% with LRRK2 and 0% in the experiment with LTK.

`Cc1cc(NCC(c2ccccc2)c2ccccc2)nc(NCc2ccc(C(F)(F)F)cc2)n1` [GW497681]: the “%Inh” value was found to be 6% in the experiment with KIT; 0% with LATS1; 5% in the experiment with LATS2; 0% in the experiment on LCK; 0% with LIMK1; 9% in the experiment on LIMK2. The “%Inh” value in the experiment with LKB1 worked out at 12%; in the experiment with LOK it was 0%; with LRRK2, 0%; in the experiment with LTK, 0%.

As for `Cc1ccc(C(=O)Nc2ccc(Nc3ccnc4cc(-c5ccccn5)ccc34)cc2O)cc1.Cl` [GW440146], the “%Inh” value with KIT is on record as 89%; in the experiment with LATS1 it was 0%; in the experiment on LATS2 it was 0%; in the experiment on LCK, 84%; in the experiment with LIMK1, 0%; in the experiment on LIMK2 it was 2%. Further, the “%Inh” value in the experiment with LKB1 amounted to 9%; in the experiment with LOK, 14%; in the experiment on LRRK2, 4%; in the experiment on LTK, 12%.

Regarding `Cn1cncc1-c1ccc2ncnc(Nc3ccc(OCc4ccccc4)cc3)c2c1` [GW320571], the “%Inh” value came out at 28% in the experiment on KIT; 0% with LATS1; 0% with LATS2; 13% in the experiment on LCK; 18% in the experiment with LIMK1; 11% with LIMK2. Besides, the “%Inh” value was 0% in the experiment on LKB1, 2% in the experiment with LOK, 21% in the experiment with LRRK2 and 11% with LTK.

Turning to `CS(=O)(=O)c1ccc(-c2nc3n(c2-c2ccncc2)CCC3)cc1` [SKF-105942], the “%Inh” value in the experiment on KIT is on record as 0%; in the experiment on LATS1, 0%; in the experiment on LATS2 it was 0%; in the experiment with LCK, 8%; in the experiment with LIMK1, 19%; with LIMK2 it was 0%. The “%Inh” value with LKB1, in the experiment on LOK, in the experiment on LRRK2 and with LTK was 0% throughout.

Take `Cc1cc(N2Cc3ccccc3C2)nc(Nc2ccc(S(=O)(=O)N3CCOCC3)cc2)n1.Cl` [GSK1669917]: the “%Inh” value with KIT is 0%; with LATS1 it was 29%; in the experiment on LATS2, 10%; with LCK, 4%; in the experiment on LIMK1, 0%; in the experiment on LIMK2 it was 16%. The “%Inh” value in the experiment with LKB1 was found to be 12%; in the experiment with LOK, 0%; in the experiment with LRRK2 it was 0%; in the experiment on LTK, 0%.

In the case of `CC1=C(C(=O)Nc2cc3cn[nH]c3cc2F)C(c2ccc(C(F)(F)F)cc2)CC(=O)N1` (stereo not drawn) [GSK429286], the “%Inh” value in the experiment with KIT is recorded as 9%; in the experiment on LATS1 it was 0%; with LATS2, 39%; with LCK it was 22%; in the experiment with LIMK1, 0%; in the experiment with LIMK2 it was 0%. In addition, the “%Inh” value in the experiment on LKB1 is 0%; in the experiment with LOK, 0%; with LRRK2 it was 12%; in the experiment with LTK it was 0%.

Take `Cl.NC(=O)c1cccc(Nc2nccc(Nc3ccc(Oc4cccc(Cl)c4)c(Cl)c3)n2)c1` [GW659008]: the “%Inh” value with KIT is recorded as 46%; with LATS1, 0%; in the experiment on LATS2 it was 0%; in the experiment on LCK it was 68%; in the experiment with LIMK1 it was 43%; in the experiment with LIMK2, 4%. Moreover, the “%Inh” value in the experiment on LKB1 is given as 0%; with LOK, 15%; in the experiment on LRRK2 it was 11%; in the experiment on LTK, 0%.

Regarding `Cc1cccc(-c2nc(Nc3cccc(C(N)=O)c3)c3ccccc3n2)n1` [GW876019], the “%Inh” value is given as 0% with KIT; 8% in the experiment on LATS1; 0% with LATS2; 20% in the experiment with LCK; 0% in the experiment on LIMK1; 9% with LIMK2. Also, the “%Inh” value came to 0% in the experiment with LKB1, 21% in the experiment on LOK, 73% with LRRK2 and 40% in the experiment on LTK.

Turning to `O=C(Nc1n[nH]c2cc(-c3cccc(F)c3F)ccc12)C1CC1` [SB-733894], the “%Inh” value worked out at 18% in the experiment with KIT; 0% in the experiment with LATS1; 22% in the experiment on LATS2; 0% in the experiment with LCK; 0% with LIMK1; 0% in the experiment with LIMK2. The “%Inh” value with LKB1, in the experiment on LOK, with LRRK2 and in the experiment with LTK was 0% each time.

For `Cc1c(O)cccc1Nc1ccnc2ccc(C(F)(F)F)cc12.Cl` [GW466413], the “%Inh” value in the experiment on KIT is listed as 17%; in the experiment on LATS1, 0%; in the experiment on LATS2, 0%; with LCK, 73%; with LIMK1, 0%; with LIMK2, 0%. Moreover, the “%Inh” value was determined as 0% in the experiment on LKB1, 0% with LOK, 58% with LRRK2 and 28% with LTK.

Turning to `Cc1cc(-c2ccc3c(c2)CC[C@@H](N[C@@H](C)c2ccccc2)C3)cnc1N.Cl` [GW412617], the “%Inh” value with KIT turned out to be 60%; in the experiment on LATS1 it was 0%; in the experiment on LATS2, 0%; in the experiment on LCK, 34%; in the experiment with LIMK1, 0%; with LIMK2, 0%. Further, the “%Inh” value was 0% with LKB1, 0% in the experiment with LOK, 33% in the experiment on LRRK2 and 0% with LTK.

On to `Cc1cccc(-c2nc(Nc3ccc4[nH]ncc4c3)c3ccccc3n2)n1` [GW857175], for which the “%Inh” value with KIT was 3%; in the experiment on LATS1 it was 1%; in the experiment on LATS2 it was 50%; with LCK, 10%; with LIMK1, 6%; in the experiment on LIMK2, 2%. The “%Inh” value is 14% in the experiment with LKB1, 19% with LOK, 15% in the experiment with LRRK2 and 0% in the experiment on LTK.

With `COc1cc2ncn(-c3cc(OCC4CCCO4)c(C(N)=O)s3)c2cc1OC` (stereo not drawn) [GSK204607], the “%Inh” value with KIT was determined as 16%; in the experiment with LATS1, 0%; in the experiment on LATS2, 10%; in the experiment on LCK it was 7%; in the experiment on LIMK1, 0%; with LIMK2, 16%. In addition, the “%Inh” value with LKB1 was determined as 0%; with LOK, 96.9%; in the experiment with LRRK2 it was 0%; in the experiment with LTK it was 11%.

In the case of `Cl.Oc1ccc(-c2nc(-c3ccccc3)[nH]c2-c2ccncc2)cc1` [SB-428218], the “%Inh” value in the experiment on KIT was 26%; in the experiment with LATS1, 0%; in the experiment on LATS2, 48%; with LCK, 20%; with LIMK1, 0%; in the experiment with LIMK2, 0%. The “%Inh” value in the experiment with LKB1 turned out to be 8%; in the experiment on LOK, 0%; in the experiment on LRRK2, 0%; in the experiment on LTK it was 0%.

For the compound `O=S(=O)(c1ccc(-c2ccnc3[nH]ccc23)cc1)N1CCCC1` [GSK846226], the “%Inh” value amounted to 23% in the experiment on KIT; 0% in the experiment on LATS1; 68% in the experiment with LATS2; 5% in the experiment on LCK; 7% in the experiment with LIMK1; 21% in the experiment with LIMK2. Also, the “%Inh” value in the experiment with LKB1 was found to be 5%; in the experiment with LOK, 0%; with LRRK2, 0%; in the experiment with LTK, 0%.

`COc1cc(Nc2nccc(N3CCC(NC(=O)Nc4cc(C)ccc4C)C3)n2)cc(OC)c1OC` (stereo not drawn) [GSK1379762]: the “%Inh” value with KIT came to 78%; in the experiment on LATS1, 0%; in the experiment on LATS2 it was 0%; in the experiment with LCK, 21%; in the experiment on LIMK1, 20%; in the experiment with LIMK2, 15%. The “%Inh” value was 0% in the experiment with LKB1, 25% in the experiment on LOK, 22% with LRRK2 and 67% in the experiment on LTK.

Regarding `O=C(Nc1ccccc1)Nc1cccc(Oc2ccc3nccn3n2)c1`, the “%Inh” value in the experiment on KIT is 100%; in the experiment on LATS1 it was 0%; in the experiment on LATS2, 30%; with LCK, 33%; in the experiment on LIMK1 it was 0%; in the experiment with LIMK2 it was 0%. For the same compound, the “%Inh” value with LKB1 is listed as 24%; in the experiment with LOK it was 18%; with LRRK2, 0%; in the experiment on LTK, 0%.
